For 20 compounds, growth inhibition, inhibition and outcome results are on record in PubChem BioAssay.

A number with no mark means an inactive call. For some of these results: Results with a measured potency or affinity are listed apart. Activity calls are given as the source filed them. Unless noted, the rule behind the calls is not given here.

The nature of assay [1]: antimalarial activity against Dd2 strain (AID 2302;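 active = growth inhibition above 50% at the single 2 µM test dose, taken to imply half-maximal potency below 2 µM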;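 note: 0% = DMSO untreated growth and 100% = chloroquine plus artemisinin killed control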). Particulars: P. falciparum Dd2 in RBCs, LDH growth readout, 72 h; at 2 µM; active compounds read high.
Assay [2] can be described thus: HepG2 cytotoxicity, primary screen, cytotoxicity control for P. falciparum antimalarial project, cell-based, ATP luminescence (AID 2303;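 active = inhibition above 50%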;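 note: 0% = DMSO wells and 100% = digitonin-killed cells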). Particulars: HepG2 viability, 24-48 h, at 10 µM, active compounds read high.
In assay [3] the target is L-lactate dehydrogenase (Plasmodium falciparum (isolate CDC / Honduras)) (UniProt Q27743). Description: PfLDH activity inhibition – cell lysate, 3D7 strain, counter-screen for P. falciparum growth inhibition project (AID 2304).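 Note: 0% = vehicle and 100% = reference inhibitor.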 The following applies: P. falciparum 3D7 crude extract, LDH APAD/NBT absorbance; at 2 µM; active compounds read high. In general terms: Counterscreens check selectivity or assay interference.
Chain of L-lactate dehydrogenase (Plasmodium falciparum (isolate CDC / Honduras)) (Q27743 whole entry, looked up): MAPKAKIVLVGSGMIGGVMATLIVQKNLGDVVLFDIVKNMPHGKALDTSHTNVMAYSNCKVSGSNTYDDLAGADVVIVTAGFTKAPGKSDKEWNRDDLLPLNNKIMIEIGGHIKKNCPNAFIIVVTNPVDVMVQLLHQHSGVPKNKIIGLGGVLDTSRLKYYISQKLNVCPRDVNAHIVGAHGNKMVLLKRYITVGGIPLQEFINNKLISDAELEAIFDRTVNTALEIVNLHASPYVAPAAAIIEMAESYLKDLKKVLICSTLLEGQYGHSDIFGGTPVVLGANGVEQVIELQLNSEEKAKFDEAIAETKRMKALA

Assay [4] can be described thus: inhibition of 3D7 malaria parasite growth – strain 3D7 (AID 2306).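 Note: 0% = DMSO wells and 100% = chloroquine plus artemisinin control wells.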 The following applies: P. falciparum 3D7 erythrocytic growth, LDH absorbance, 72 h; at 2 µM; active compounds read high.
Assay [5] deals with Calcium-dependent protein kinase 1 (Plasmodium falciparum (isolate 3D7)) (UniProt P62344). In words: PfCDPK1 kinase inhibitors, biochemical, TCAMS library (AID 1159585; cut-off not given, nearly all actives have IC50 up to about 0.98 µM;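 note: inhibitors leave more ATP so luminescence rises with inhibition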). The following applies: recombinant PfCDPK1, Kinase-Glo ATP depletion luminescence. On the technique in general: Kinase-Glo measures the ATP left after a reaction by luminescence.
Chain of Calcium-dependent protein kinase 1 (Plasmodium falciparum (isolate 3D7)) (P62344 whole entry, looked up): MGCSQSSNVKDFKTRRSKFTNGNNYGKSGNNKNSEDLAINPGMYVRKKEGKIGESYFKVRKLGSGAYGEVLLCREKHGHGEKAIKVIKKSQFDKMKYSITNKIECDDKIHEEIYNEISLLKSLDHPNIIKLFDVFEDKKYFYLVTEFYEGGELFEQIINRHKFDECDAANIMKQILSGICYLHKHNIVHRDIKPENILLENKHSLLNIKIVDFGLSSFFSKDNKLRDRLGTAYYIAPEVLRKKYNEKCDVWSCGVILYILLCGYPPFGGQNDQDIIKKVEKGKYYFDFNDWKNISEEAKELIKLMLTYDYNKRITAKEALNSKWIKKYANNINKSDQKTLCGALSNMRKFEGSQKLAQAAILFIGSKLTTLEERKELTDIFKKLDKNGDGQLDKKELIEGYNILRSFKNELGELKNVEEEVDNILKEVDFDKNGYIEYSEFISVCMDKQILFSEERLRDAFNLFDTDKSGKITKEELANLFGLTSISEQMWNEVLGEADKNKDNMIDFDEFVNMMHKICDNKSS
The target of assay [6] is Plasmodium falciparum protein kinase 6 (PK6, PF3D7_1337100) (UniProt Q8IDW1). Description: PfPK6 kinase inhibitors, biochemical, TCAMS library (AID 1159586). The following applies: recombinant PfPK6, Kinase-Glo ATP depletion luminescence.
Chain of Plasmodium falciparum protein kinase 6 (PK6, PF3D7_1337100) (Q8IDW1 1-305): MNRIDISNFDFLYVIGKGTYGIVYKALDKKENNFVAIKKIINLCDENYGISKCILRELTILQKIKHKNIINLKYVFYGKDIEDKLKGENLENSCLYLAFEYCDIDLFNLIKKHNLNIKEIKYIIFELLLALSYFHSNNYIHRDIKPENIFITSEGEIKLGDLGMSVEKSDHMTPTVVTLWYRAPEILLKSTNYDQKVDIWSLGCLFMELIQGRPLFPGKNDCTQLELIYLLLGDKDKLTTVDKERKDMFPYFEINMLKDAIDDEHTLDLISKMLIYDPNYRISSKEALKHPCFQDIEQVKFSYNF
The target of assay [7] is Protein kinase 7 (PK7), Plasmodium falciparum 3D7 (PF3D7_0213400) (UniProt Q7YTF7). In words: inhibition of Plasmodium PK7 catalytic activity – biochemical, TCAMS antimalarial set, Kinase-Glo luminescence (AID 1159587). Particulars: recombinant PfPK7, Kinase-Glo ATP depletion luminescence.
Chain of Protein kinase 7 (PK7), Plasmodium falciparum 3D7 (PF3D7_0213400) (Q7YTF7 1-343): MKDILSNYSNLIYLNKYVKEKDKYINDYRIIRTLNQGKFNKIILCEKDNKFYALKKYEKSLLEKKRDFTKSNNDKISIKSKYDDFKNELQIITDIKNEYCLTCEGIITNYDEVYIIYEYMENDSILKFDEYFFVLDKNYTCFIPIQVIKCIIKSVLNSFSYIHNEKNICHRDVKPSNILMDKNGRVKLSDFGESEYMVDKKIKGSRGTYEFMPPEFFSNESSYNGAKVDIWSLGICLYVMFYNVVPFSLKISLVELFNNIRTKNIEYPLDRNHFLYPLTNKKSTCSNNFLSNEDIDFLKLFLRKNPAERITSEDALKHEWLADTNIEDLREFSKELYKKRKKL
The target of assay [8] is Calcium-dependent protein kinase 4 (Plasmodium falciparum (isolate 3D7)) (UniProt Q8IBS5). Description: PfCDPK4 kinase inhibitors, biochemical, TCAMS library (AID 1159588; cut-off not given, nearly all actives have IC50 up to about 0.91 µM). The following applies: recombinant PfCDPK4, Kinase-Glo ATP depletion luminescence.
Chain of Calcium-dependent protein kinase 4 (Plasmodium falciparum (isolate 3D7)) (Q8IBS5 whole entry, looked up): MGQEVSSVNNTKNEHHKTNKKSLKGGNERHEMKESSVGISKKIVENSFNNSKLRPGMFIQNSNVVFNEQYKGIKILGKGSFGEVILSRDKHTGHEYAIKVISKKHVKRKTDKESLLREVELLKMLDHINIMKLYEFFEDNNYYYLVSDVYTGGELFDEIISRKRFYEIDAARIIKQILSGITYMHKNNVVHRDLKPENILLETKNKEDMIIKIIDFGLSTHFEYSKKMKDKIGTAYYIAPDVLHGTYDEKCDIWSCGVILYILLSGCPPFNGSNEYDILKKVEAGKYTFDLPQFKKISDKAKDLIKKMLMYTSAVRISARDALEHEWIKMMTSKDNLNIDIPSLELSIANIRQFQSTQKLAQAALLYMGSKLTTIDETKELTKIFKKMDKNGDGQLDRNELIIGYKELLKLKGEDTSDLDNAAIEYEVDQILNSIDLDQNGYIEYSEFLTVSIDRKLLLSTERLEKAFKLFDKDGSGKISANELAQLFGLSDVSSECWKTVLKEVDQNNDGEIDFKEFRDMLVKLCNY

For `O=C(/C=C/c1ccc(Cl)c(Cl)c1)NCC1CCN(Cc2ccc(O)cc2)CC1`, the figures for the growth inhibition in assay [1] and in assay [4] were -3% and 98% (active), respectively. For the same compound, the inhibition in assay [2] was 4%; in assay [3] it was 6%. The outcome in assay [5], in assay [6], in assay [7] and in assay [8] was inactive.

In the case of `CCOc1ccc(C(Cc2ccccc2)NC(=O)c2cccnc2)cc1OCC` (stereo not given), the growth inhibition in assay [1] was 98% (active); in assay [4], 100% (active). Besides, the results for the inhibition in assay [2] and in assay [3] were -21% and 5%, respectively. Also, the result in assay [5], in assay [6], in assay [7] and in assay [8] was inactive.

For `CCCC(CNCc1cccc(SC(F)(F)F)c1)CNc1cc(=O)c2ccccc2[nH]1` (stereo not given), the growth inhibition in assay [1] was 87% (active); in assay [4], 101% (active). The inhibition in assay [2] and in assay [3] was 5% throughout. For the same compound, the result in assay [5], in assay [6], in assay [7] and in assay [8] was inactive.

On to `Cc1cc(N[C@@H](Cc2ccccc2)C(=O)NCCc2ccccc2)nc(NCCOc2ccccc2)n1`, for which the values for the growth inhibition in assay [1] and in assay [4] were 14% and 95% (active), respectively. Also, the values for the inhibition in assay [2] and in assay [3] were 10% and -3%, respectively. The result in assay [5], in assay [6], in assay [7] and in assay [8] was inactive.

On to `O=C(/C=C/c1ccc(Cl)c(Cl)c1)NCCCCCN1CCC(NC(=O)NC2CCCC2)CC1`, for which the values for the growth inhibition in assay [1] and in assay [4] were 31% and 99% (active), respectively. Moreover, the inhibition in assay [2] is 21%; in assay [3], -1%. Moreover, the result in assay [5], in assay [6], in assay [7] and in assay [8] was inactive.

For `O=c1cc(NCCCCNCc2cccc(Br)c2)[nH]c2ccccc12`, the growth inhibition in assay [1] is 19%; in assay [4], 98% (active). Moreover, the inhibition is -1% in assay [2] and 0% in assay [3]. The outcome in assay [5], in assay [6], in assay [7] and in assay [8] was inactive.

With `CCN(CCCN1CCCCC1)c1cc(C)nc(Nc2ccc(C(F)(F)F)cc2)n1`, the growth inhibition was 99% (active) in assay [1] and 102% (active) in assay [4]. Further, the inhibition was 26% in assay [2] and -3% in assay [3]. In addition, the outcome in assay [5], in assay [6], in assay [7] and in assay [8] was inactive.

As for `CN(Cc1ccc(NC(=O)CCC2CCN(C(=O)/C=C/c3ccc(Cl)c(Cl)c3)CC2)cc1)C1CCOCC1`, the growth inhibition is 2% in assay [1] and 94% (active) in assay [4]. Besides, the values for the inhibition in assay [2] and in assay [3] were 10% and 0%, respectively. In addition, the result in assay [5], in assay [6], in assay [7] and in assay [8] was inactive.

Turning to `O=C(Nc1cc(F)cc(F)c1)N[C@H]1CCN(CCCCCNC(=O)[C@@H]2C[C@H]2c2ccc(Cl)c(Cl)c2)C1`, the growth inhibition is -4% in assay [1] and 88% (active) in assay [4]. Moreover, the inhibition is 24% in assay [2] and -3% in assay [3]. The outcome in assay [5], in assay [6], in assay [7] and in assay [8] was inactive.

Take `Cc1[nH]nc2cc(Nc3nccc(Nc4ccc(Oc5ccccc5)cc4)n3)ccc12`: the growth inhibition in assay [1] was 98% (active); in assay [4] it was 101% (active). In addition, the inhibition in assay [2] was 8%; in assay [3], -7%. The outcome in assay [5], in assay [6], in assay [7] and in assay [8] was inactive.

`COc1cc(Nc2nccc(NCC(O)c3ccc(C(F)(F)F)cc3)n2)cc(OC)c1OC` (stereo not given): the values for the growth inhibition in assay [1] and in assay [4] were 14% and 91% (active), respectively. In addition, the inhibition in assay [2] is 45%; in assay [3], -2%. Also, the result in assay [5], in assay [6], in assay [7] and in assay [8] was inactive.

As to `ON=C(c1nc2ccccc2[nH]1)c1nc2ccccc2[nH]1`, the figures for the growth inhibition in assay [1] and in assay [4] were 68% (active) and 93% (active), respectively. Also, the inhibition was 36% in assay [2] and 6% in assay [3]. Moreover, the outcome in assay [5], in assay [6], in assay [7] and in assay [8] was inactive.

In the case of `O=C(/C=C/c1ccc(-c2nc3ccc(Cl)cc3[nH]2)cc1)NC1CCN(Cc2ccccc2)CC1`, the growth inhibition in assay [1] was 92% (active); in assay [4], 100% (active). Moreover, the inhibition is 3% in assay [2] and 0% in assay [3]. The outcome in assay [5], in assay [6], in assay [7] and in assay [8] was inactive.

As for `Cc1c(-c2cccc(Br)c2)[nH]c2nc(N)nc(N)c12`, the growth inhibition was 61% (active) in assay [1] and 100% (active) in assay [4]. Also, the inhibition in assay [2] was 8%; in assay [3], -4%. For the same compound, the result in assay [5], in assay [6], in assay [7] and in assay [8] was inactive.

Consider `Cc1cc(Cl)ccc1OC(C)C(=O)N1CCc2ccccc21` (stereo not given), for which the growth inhibition in assay [1] is 78% (active); in assay [4], 94% (active). The inhibition was 8% in assay [2] and -2% in assay [3]. Further, the outcome in assay [5], in assay [6], in assay [7] and in assay [8] was inactive.

On to `O=C(NC1CCN(c2ncc(C(F)(F)F)cc2Cl)CC1)c1cccs1`, for which the growth inhibition in assay [1] is 65% (active); in assay [4], 84% (active). In addition, the inhibition is 15% in assay [2] and -1% in assay [3]. The result in assay [5], in assay [6], in assay [7] and in assay [8] was inactive.

In the case of `CS(=O)(=O)Nc1ccc(-c2ccc3ccnc(N)c3c2)cc1`, the values for the growth inhibition in assay [1] and in assay [4] were 75% (active) and 85% (active), respectively. The inhibition in assay [2] was 31%; in assay [3], -3%. Besides, the result in assay [5], in assay [6], in assay [7] and in assay [8] was inactive.

With `O=C(NC1CCN(CCN2CCC(c3cn(CCO)c4ccccc34)CC2)CC1)c1ccc(-c2ccc(C(F)(F)F)cc2)cc1`, the growth inhibition was 54% (active) in assay [1] and 98% (active) in assay [4]. Moreover, the inhibition is 30% in assay [2] and -1% in assay [3]. In addition, the outcome in assay [5], in assay [6], in assay [7] and in assay [8] was inactive.

As to `CCCCCCNC(=O)C1Cc2c([nH]c3ccc(C)cc23)C2(CCN(Cc3ccccc3)CC2)N1` (stereo not given), the growth inhibition in assay [1] is 25%; in assay [4], 84% (active). The inhibition in assay [2] was 25%; in assay [3], 6%. For the same compound, the result in assay [5], in assay [6], in assay [7] and in assay [8] was inactive.

On to `CC(=O)Nc1cccc(C(=O)Nc2cccc(-c3ccc(-c4nc5ccc(C(F)(F)F)cc5[nH]4)s3)c2)c1`, for which the growth inhibition was 46% in assay [1] and 98% (active) in assay [4]. For the same compound, the inhibition is 80% (active) in assay [2] and -3% in assay [3]. The outcome in assay [5], in assay [6], in assay [7] and in assay [8] was inactive.

One may read the inhibition as the relative decrease from the control value, in per cent.
